Test results: PubChem BioAssay (Tox21)
Records with an inconclusive call do not appear. Where a call stands in place of a potency, no number is given. Activity calls are given as the source filed them. The call rests on the fitted dose curve; in most records, active means well fitted cell-killing curve with a large enough effect in the repeat runs; inconclusive means weak or mixed curves, or effect the other way; inactive means flat fitted curve, though single readings scatter.

Assay: qHTS assay to identify small molecule that activate the aryl hydrocarbon receptor (AhR) signaling pathway - cell viability counter screen (AID 743086); further: nearly all actives have a fitted effect of over 45% in size
Conditions: HepG2-AhR-luc viability, CellTiter-Fluor, 24 h; series mostly up to 70.3 µM
Source text: U.S. Tox21 Program National Center for Advancing Translational Sciences [NCATS] NIH Chemical Genomics Center [NCGC] U.S. Environmental Protection Agency [EPA] National Institutes of Environmental Health Sciences [NIEHS] National Toxicology Program [NTP] U.S. Food and Drug Administration [FDA] Tox21 Assay overview: The Aryl hydrocarbon Receptor (AhR), a member of the family of basic helix-loop-helix transcription factors, is crucial to adaptive responses to environmental changes. AhR mediates cellular responses to environmental pollutants such as aromatic hydrocarbons through induction of phase I and II enzymes but also interacts with other nuclear receptor signaling pathways A cell based HepG2-AhR-luc assay (HG2L7.5c1 cell line, developed by Dr. Michael S. Denison, University of California at Davis) was used to assess the activation of AhR. HepG2 (human hepatocellular carcinoma) cells were stably transfected with an Ah receptor-responsive firefly luciferase reporter gene plasmid containing 20 dioxin responsive elements and luciferase reporter gene. Increased luciferase activity can be used to identify the compounds that induce AhR activation. The cytotoxicity of the compounds screened against the HepG2-AhR-luc cell line was tested in parallel by measuring the cell viability using CellTiter-Fluor assay in the same wells.
Tox21 Assay Protocol Summary: 4000 cells in 5 uL/well were dispensed into white wall/solid bottom 1536-well plates using a Multidrop Combi (Thermo Fisher Scientific Inc., Waltham, MA) dispenser. After the assay plates were incubated at 37C for 5 h, 23 nL of compound or DMSO vehicle was transferred to the assay plates by a pintool station (Kalypsys, San Diego, CA). The plates were incubated at 37C for 24 hr. For cell viability measurement, 1 ul/well of CellTiter-Fluor reagent (Promega, Madison, WI) was added into the assay plates using a Flying Reagent Dispenser (FRD) (Aurora Discovery, CA),and then the assay plates were incubated at 37C for 30 min. The fluorescence intensity in the plates was measured using a ViewLux plate reader (PerkinElmer, Shelton, CT), followed by the addition of 4 uL of ONE-Glo Luciferase Assay reagent (Promega) using an FRD (Aurora Discovery). After the assay plates were incubated at room temperature for 30 min, luminescence intensity was measured using a ViewLux plate reader (Perkin Elmer).
Potency means the concentration at half of the fitted maximal effect.

**Q.** Which Potency does the source give for `CCC(=O)O` here?
**A.** inactive

**Q.** With `C=C(C#N)C(=O)OCC` as the molecule, how does the Potency read?
**A.** inactive

**Q.** With `C[C@@H](O)[C@H]1C(=O)N2C(C(=O)O)=C(S[C@@H]3CN[C@H](C(=O)N(C)C)C3)[C@H](C)[C@H]12` as the molecule, how does the Potency read?
**A.** inactive

**Q.** Which Potency does the source give for `Nc1cc(-c2ccncc2)c[nH]c1=O` here?
**A.** inactive

**Q.** For `Oc1c(Cl)cc(Cl)c(Cl)c1Cl`, which Potency is on record?
**A.** inactive

**Q.** Which Potency does the source give for `CC1CC(OC(=O)c2ccccc2O)CC(C)(C)C1` (stereo not given) here?
**A.** inactive

**Q.** With `CCOC(=O)C1OC1c1ccccc1` (stereo not given) as the molecule, how does the Potency read?
**A.** inactive

**Q.** For `CC1Cc2ccccc2N1NC(=O)c1ccc(Cl)c(S(N)(=O)=O)c1` (stereo not given), which Potency is on record?
**A.** inactive

**Q.** Which Potency does the source give for `O=C1CCCCC1` here?
**A.** inactive

**Q.** With `CCOC(=O)[C@H](CCc1ccccc1)N[C@@H](C)C(=O)N1Cc2ccccc2C[C@H]1C(=O)O` as the molecule, how does the Potency read?
**A.** inactive

**Q.** For `O=C(O)c1ccc([N+](=O)[O-])cc1`, which Potency is on record?
**A.** inactive

**Q.** Which Potency does the source give for `CC1(C)CC(N=C=O)CC(C)(CN=C=O)C1` (stereo not given) here?
**A.** inactive

**Q.** With `C=C1CC[C@H](O)CC1=C/C=C1\CCC[C@]2(C)[C@@H]([C@H](C)/C=C/[C@H](C)C(C)C)CC[C@@H]12` as the molecule, how does the Potency read?
**A.** inactive

**Q.** With `Cc1ccc(C)c(C)c1` as the molecule, how does the Potency read?
**A.** inactive

**Q.** With `CCCCC(CC)COC(=O)CCCCCCCC(=O)OCC(CC)CCCC` (stereo not given) as the molecule, how does the Potency read?
**A.** inactive

**Q.** Which Potency does the source give for `CC[Si](OC(C)=O)(OC(C)=O)OC(C)=O` here?
**A.** inactive

**Q.** For `c1ccc2[nH]cnc2c1`, which Potency is on record?
**A.** inactive

**Q.** With `CN(C)c1ccc(C(=N)c2ccc(N(C)C)cc2)cc1` as the molecule, how does the Potency read?
**A.** 23.4 µM (active)

**Q.** With `CCC(C)C=O` (stereo not given) as the molecule, how does the Potency read?
**A.** inactive

**Q.** Which Potency does the source give for `CCCCNC(N)=O` here?
**A.** inactive

**Q.** Which Potency does the source give for `CCOC(=O)/C=C\C(=O)OCC` here?
**A.** inactive

**Q.** With `CS(=O)(=O)c1ccc([C@@H](O)[C@@H](CO)NC(=O)C(Cl)Cl)cc1` as the molecule, how does the Potency read?
**A.** inactive

**Q.** Which Potency does the source give for `NC(=O)NNc1ccccc1` here?
**A.** inactive

**Q.** For `S=c1nc[nH]c2nc[nH]c12`, which Potency is on record?
**A.** inactive

**Q.** Which Potency does the source give for `CC(=O)CCc1ccccc1` here?
**A.** inactive

**Q.** Which Potency does the source give for `Cc1ccc(C(=O)O)o1` here?
**A.** inactive

**Q.** For `CCCCOCCO`, which Potency is on record?
**A.** inactive

**Q.** For `Clc1cc(Cl)c(Cl)cc1Cl`, which Potency is on record?
**A.** inactive

**Q.** For `Cc1cc(NS(=O)(=O)c2ccc(N)cc2)no1`, which Potency is on record?
**A.** inactive

**Q.** Which Potency does the source give for `Oc1ccc(OCc2ccccc2)cc1` here?
**A.** inactive

**Q.** Which Potency does the source give for `CC#C[C@]1(O)CC[C@H]2[C@@H]3CCC4=CC(=O)CCC4=C3[C@@H](c3ccc(N(C)C)cc3)C[C@@]21C` here?
**A.** inactive

**Q.** With `CN(CCOc1ccc(CC2SC(=O)NC2=O)cc1)c1ccccn1` (stereo not given) as the molecule, how does the Potency read?
**A.** inactive

**Q.** Which Potency does the source give for `CC(C)Cc1ccccc1` here?
**A.** inactive

**Q.** With `CC(=O)[C@@]1(O)CC[C@H]2[C@@H]3CCC4=CC(=O)CC[C@]4(C)[C@H]3CC[C@@]21C` as the molecule, how does the Potency read?
**A.** inactive

**Q.** With `CCCCC(CC)C(=O)OCCOCCOCCOC(=O)C(CC)CCCC` (stereo not given) as the molecule, how does the Potency read?
**A.** inactive

**Q.** For `NCCNCCNCCNCCN`, which Potency is on record?
**A.** inactive

**Q.** Which Potency does the source give for `COCC(=O)O` here?
**A.** inactive

**Q.** Which Potency does the source give for `C/C=C(C)/C=C/C=C(C)C` here?
**A.** inactive

**Q.** Which Potency does the source give for `O=C(Cl)c1c(Cl)c(Cl)c(C(=O)Cl)c(Cl)c1Cl` here?
**A.** inactive

**Q.** With `O=Nc1ccc(O)cc1` as the molecule, how does the Potency read?
**A.** inactive
